# Results published in the supplement of paper PMC3484114.
# ± gives the standard deviation.
# System: OVCAR-3-derived ovarian cancer stem-like cells (spheroids)
# Assay: cell growth relative to untreated control; higher = more growth (less inhibition)
# Conditions: 2.29 µM; 96 h
# Outline: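 Percent growth was calculated against untreated wells once blanks were subtracted and Grubbs outliers removed. The cells were OVCAR-3 spheroid-derived stem-like cells, trypsinized and plated at 50,000 cells/mL in stem cell medium on ultra-low attachment 96-well plates for a 24 h preincubation. They were then exposed to compounds at 2.29 uM for 96 h at 37°C, 5% CO2, in 4 replicate wells, and viability was measured by TOX8 resazurin fluorescence (ex 560/em 590 nm) after 4 h.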
row,Compound,cell growth [%]
1,NC(N)=N/N=C(\c1ccc(Cl)cc1)C1CC1,200 ± 43
2,O=C1C(Cl)=C(N2CCN(C3=C(Cl)C(=O)c4ccccc4C3=O)CC2)C(=O)c2ccccc21,52.1 ± 17
3,O=C(CC(=O)c1ccccc1NC1=Cc2ccccc2C(=O)C1=O)C(=O)NC1=C(Cl)C(=O)c2ccccc2C1=O,33.3 ± 13
4,Cc1nc(Nc2ccc(Cl)c(Cl)c2)sc1C(/C=C/c1ccc2c(c1)OCO2)=N/Nc1ccc([N+](=O)[O-])cc1[N+](=O)[O-],101 ± 15
5,O=C(CCCN1CCC(C(O)c2ccc(F)cc2)CC1)c1ccc(F)cc1 (centres undefined),99.7 ± 22
6,CC1C(Oc2c(-c3ccc(O)c(O)c3)oc3c(O)cc(O)cc3c2=O)OC(O)C(O)C1O (centres undefined),77.6 ± 18
7,Fc1cccc(Cl)c1C1SCc2nc3ccccc3n21 (centres undefined),22.8 ± 9.7
8,C[n+]1ccc(Nc2ccc(NC(=O)c3ccc(Nc4cc[n+](C)c5ccc([N+](=O)[O-])cc45)cc3[N+](=O)[O-])cc2)cc1,70 ± 17
9,CN(C)c1nc(=NCc2ccco2)ss1,93.7 ± 7
10,Oc1[nH]c2ccccc2c1N=Nc1nc(-c2ccc(Br)cc2)cs1,81.5 ± 29
11,N#CCCN(CCC#N)c1ccc(C=Nc2ccc(F)cc2)cc1,101 ± 28
12,CC(CN1CC(=O)NC(=O)C1)N1CC(=O)NC(=O)C1 (centres undefined),221 ± 43
13,CCOC(=O)CNC(=O)NC12CC3CC(CC(C3)C1)C2,95.4 ± 18
14,COc1ccc2cc1Oc1ccc(cc1)CC1c3c(cc(OC)c4c3Oc3cc5c(cc3O4)CCNC5C2)CCN1C (centres undefined),71.8 ± 23
15,Cc1ccc(/C=C2\CNC/C(=C\c3ccc(C)cc3)C2=O)cc1,44.5 ± 10
16,Cc1cc(O)c2c(c1)C(=O)c1cc(O)cc(O)c1C2=O,107 ± 17
17,Nc1ncnc2c(C3OC(CO)C(O)C3O)[nH]nc12 (centres undefined),23.9 ± 5.3
18,O=S(=O)(O)c1cc(N=Nc2cc(S(=O)(=O)O)c3cccnc3c2O)ccc1/C=C/c1ccc(N=Nc2cc(S(=O)(=O)O)c3cccnc3c2O)cc1S(=O)(=O)O,93.7 ± 14
19,CCOC(C)C(C=NNC(N)=S)=NNC(N)=S (centres undefined),23 ± 5.7
20,CC1=CC(C)(C)N=C2SC(c3ccc(N)cc3)=NN12,112 ± 28

row,Compound,cell growth [%]
1,CNc1nc(N(C)C)nc(N(C)C)n1,89.9 ± 20
2,CCCC(=O)OCC1OC(n2ccc(N)nc2=O)C(OC(=O)CCC)C1OC(=O)CCC (centres undefined),31.7 ± 19
3,CCOC(=O)CCc1c(C)c2c(O)cc(O)cc2oc1=O,100 ± 21
4,c1ccc(-c2cccc(-c3ccccn3)n2)nc1,79.9 ± 17
5,CCN(CC)CCNC(=O)c1nn(-c2ccc(Cl)cc2)c2c1CCc1cc(OC)ccc1-2,79.1 ± 11
6,COc1cc(-c2cc(=O)c3c(OC)c(OC)c(OC)c(OC)c3o2)cc(OC)c1OC,79 ± 21
7,CC(=O)c1sc2c(c1OC(=O)c1ccc(Cl)cc1Cl)c(=O)n(-c1ccccc1)c(=S)n2-c1ccccc1,94.1 ± 24
8,CN/N=C(\C)C(CN1CCCCC1)C(C1=C(O)c2ccccc2OC1)c1ccccc1 (centres undefined),94.9 ± 41
9,CC1=CC(=O)c2ccccc2C1=O,89.6 ± 9.4
10,O=C1NC(c2cccc3ccccc23)Nc2ccc(Cl)cc21 (centres undefined),99.5 ± 9.1
11,COc1cc(/C=C/C(=O)CC(=O)/C=C/c2ccc(O)c(OC)c2)ccc1O,89 ± 24
12,COC(=O)c1ccc(NCc2cc(O)ccc2O)cc1,108 ± 12
13,O=[N+]([O-])c1cc(-c2nc(=S)[nH][nH]2)ccc1O,98.5 ± 14
14,CCCCCC(CN1CCOCC1)C(=O)/C=C/c1ccccc1 (centres undefined),93 ± 29
15,COc1cc(C(C)c2cc3c(cc2OCCO)OCO3)cc(OC)c1OC (centres undefined),24.7 ± 6.7
16,Cn1cnc([N+](=O)[O-])c1Sc1nnnn1-c1ccccc1,92.6 ± 24
17,COc1ccc2cc(CN3CCC(C4CCN(Cc5ccc6cc(OC)ccc6c5)CC4)CC3)ccc2c1,110 ± 24
18,O=C1/C(=C/c2cccs2)Oc2ccccc21,94 ± 12
19,O=C1OC(c2ccco2)=N/C1=C\c1ccc(Cl)c(Cl)c1,17.7 ± 5
